Compound activity as filed in PubChem.
Shown are actives, neighbours in structure and some others; about 11% of the full set was active somewhere.
ALDH1A1 block: qHTS Assay for Inhibitors of Aldehyde Dehydrogenase 1 (ALDH1A1). Purified ALDH1A1, NADH fluorescence, propionaldehyde substrate. 7.3% of 220,000 active. Potency, µM (top dose mostly 75.3 µM), usual class: inhibitors. Aldehyde dehydrogenase 1A1 (Homo sapiens), P00352
Target sequence (P00352 whole entry, looked up): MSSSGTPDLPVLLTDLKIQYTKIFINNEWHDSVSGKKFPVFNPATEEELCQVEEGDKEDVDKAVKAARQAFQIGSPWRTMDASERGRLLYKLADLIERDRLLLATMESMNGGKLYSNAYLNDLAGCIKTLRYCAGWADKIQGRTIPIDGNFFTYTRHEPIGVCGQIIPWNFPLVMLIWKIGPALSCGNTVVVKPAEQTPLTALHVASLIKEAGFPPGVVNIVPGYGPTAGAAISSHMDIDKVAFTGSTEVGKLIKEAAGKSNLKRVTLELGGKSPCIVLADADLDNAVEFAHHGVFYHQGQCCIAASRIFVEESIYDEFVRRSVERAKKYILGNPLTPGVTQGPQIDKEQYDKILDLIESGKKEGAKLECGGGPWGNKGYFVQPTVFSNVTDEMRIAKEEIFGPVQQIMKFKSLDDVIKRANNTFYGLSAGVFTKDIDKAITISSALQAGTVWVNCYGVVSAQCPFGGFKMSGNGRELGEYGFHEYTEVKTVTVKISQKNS
PNC assembly inh: High Content Assay for Compounds that inhibit the Assembly of the Perinucleolar Compartment | 3.1% of 140,000 active | PC3M PTB-GFP, PNC prevalence imaging, 16 h; active compounds read low | activity change (PNC), negative = inhibition, % at 10 µM | AID 2417, 2010;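 active means readout at or below -70, meaning at least 70% loss of cells showing the perinucleolar compartment, a nuclear body marking cancer cells; inconclusive means readout between -30 and a set limit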
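Read-out is percentage of cells bearing a perinucleolar compartment, from automated 20x imaging of fixed, Hoechst-stained PC3M PTB-GFP cells. Cells were seeded 4 h, then exposed 16 h to compound (23 nl of library stock) in duplicate plates.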
HPGD block: qHTS Assay for Inhibitors of HPGD (15-Hydroxyprostaglandin Dehydrogenase) | 15-hydroxyprostaglandin dehydrogenase [NAD(+)] (Homo sapiens), P15428 | purified HPGD, NADH fluorescence kinetic, PGE2 substrate | Potency, µM, hits mostly inhibitors | 4.3% of 150,000 active | AID 894, 2007
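20 nM HPGD preincubated 15 min at room temperature with compound in 50 mM Tris-HCl pH 8, 0.01% Tween 20. Started with 1 mM NAD+ and 30 uM prostaglandin E2; NADH fluorescence (360/450 nm) read 5 times over 30-s intervals, last minus first.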
Numbers stand for hits; n = inactive; u = inconclusive; x = no result shown; ! = not confirmed by another sample; [ ] = another dose, or the depositor's remark. Unless noted, the call rests on the fitted dose curve; in most records, active means well fitted inhibition curve with a large enough effect (not every such curve was filed as active); inconclusive means small, poorly fitted or top-dose-only effect, or another doubt; inactive means no such curve, though single readings can be large or run the other way.

SMILES	ALDH1A1 block	PNC assembly inh	HPGD block
N[C@@]1(C(=O)O)CCC[C@@H]1C(=O)O	n[13.5 µM]	x	n
CC(=O)N1CCN(c2ccc(NC(=O)c3ccc(C(C)(C)C)cc3)cc2)CC1	n	u	n
COc1ccc(-c2nc(C)c(C(C)=O)n2O)cc1[N+](=O)[O-]	n	x	x
Cc1ccc(CN2C(=O)C[C@@H](NS(=O)(=O)c3ccc4ccccc4c3)C/C=C\C2c2ccc(C)cc2)cc1 (stereo partly drawn)	22.4µM	x	n
COc1ccccc1C1NC=C([N+](=O)[O-])C=C1[N+](=O)[O-] (stereo not drawn)	8.9µM	n	3.5µM
O=C(Nc1ccc(CN2CCOCC2)cc1)c1ccc(-c2cccc(Cl)c2)o1	u	n	u
COc1ccc(C(=O)N2CCN(S(=O)(=O)c3ccc(F)cc3)CC2)cc1OC	n	x	x
CC12CCC(c3c(C(=O)O)nn(-c4ccccc4)c31)C2(C)C (stereo not drawn)	n	-127	n
CCOCC(=O)Nc1cc(C(=O)Nc2ccc(F)cc2)ccc1Cl	n	x	x
COc1ccc(/C=C/C(=O)Nc2cc(S(=O)(=O)N3CCCCC3)ccc2N2CCCCC2)cc1OC	u	n	u
CC1=NCC[N@@+]1(CCc1ccccc1)Cc1ccccc1	n[13.5 µM]	x	n
CCc1ccc2nc3sc(C(=O)O)cc3cc2c1	n	x	x
O=C(COc1ccccc1)N1CCc2ccccc21	n	-82.0	n
O=[N+]([O-])c1ccc(N/N=C\c2cccnc2)nc1	n	x	x
O=C(O)c1ccc(SSc2ccc(C(=O)O)cn2)nc1	u	x	3.98µM
COC(=O)C1=C(O)/C(=C\c2ccc(O)c(OC)c2)N=C1C	n	n	n
COc1ccc(C(=O)C2CCN(S(=O)(=O)c3ccc4c(c3)OCCO4)CC2)cc1	u	n	n
CCOC(=O)c1cc(CC)sc1/N=C/C1=C(O)CCCC1=O	n	n	n
Cc1c(N/N=C(\C#N)C(=O)c2ccc(Cl)cc2)c(=O)n(-c2ccccc2)n1C	u	n	28µM
COc1ccc(/C=N/n2c(-c3ccco3)nc3ccccc3c2=O)cc1	n	-100.0	n
O=C(OCCN1CCCCC1)c1ccccc1Cl	n	n	u
C(=N\n1cnc2ccccc21)/c1cccnc1	n	n	n
COC(=O)N1CCC2(CC1)CN(c1ccccn1)C2	u	x	n
O=S(=O)(Nc1ccc(Cc2ccncc2)cc1)c1ccc(Cl)cc1	n	x	x
Cn1c(=O)[nH]c(=O)c2c1nc(Sc1ncccn1)n2CCCc1ccccc1	n	n	n
SMILES	ALDH1A1 block	PNC assembly inh	HPGD block
Fc1ccccc1Cc1noc(CN2CCN(c3ccc(Cl)cn3)CC2)n1	n	x	x
O=C(O)c1ccc(S(=O)(=O)c2ccc3c(c2)C(=O)N(Cc2ccco2)C3=O)cc1	u	n	n
CC(=O)C1C(=O)C=C(c2ccco2)CC1c1ccccc1 (stereo not drawn)	25µM	n	n
CC(Sc1nc(NC(C)(C)C)nc(N(C)C)n1)C(=O)Nc1ccccc1 (stereo not drawn)	n	x	x
CCOc1ccc(C(CC(=O)O)NC(=O)C(Sc2ccccc2)c2ccccc2)cc1 (stereo not drawn)	n	x	x
CCOC(=O)N1CCN(C(=O)c2cn(CC)c3ccc(S(=O)(=O)N4CCCCC4)cc3c2=O)CC1	n	x	x
COC(=O)/C=c1/s/c(=C(/C#N)C(=O)N2CCCCC2)n(-c2ccccc2)c1=O	n	u	n
Cc1ccc(S(=O)(=O)Nc2ccc(NC(=O)c3cccs3)cc2)cc1	28µM	x	x
O=C1NC(=O)/C(=C\c2cn(Cc3ccccc3F)c3ccccc23)N1	14.1µM	x	x
Cc1ccc(S(=O)(=O)NC(=O)N(C)C2CCCCC2)cc1	n	x	x
OC[C@@H](O)CNc1ncnc2ccccc12	n[13.5 µM]	x	n
O=S(=O)(c1ccc(Cl)cc1)n1ccc2cccnc21	n	-100	n
CCOc1ccc2c(c1)c1nnc(SCC(=O)N3CCC(C)CC3)nc1n2C	u	u	3.5µM
CN(C)S(=O)(=O)c1ccc(Nc2ccc(O)c3c2C(=O)c2c([N+](=O)[O-])ccc(O)c2C3=O)cc1	n[13.5 µM]	x	n
CCOC(=O)N1CCC(NC(=O)CCC(=O)c2ccccc2)CC1	n	u	n
COC(=O)c1cc(C(=O)OC)cc(N2C(=O)CC(Sc3nc(C)cc(C)n3)C2=O)c1 (stereo not drawn)	13µM	n	n
COC1C(O)COC1/C=C/c1ccccc1 (stereo not drawn)	n[13.5 µM]	x	x
COc1ccccc1OCc1ccc(C(=O)N2CCN(C(=O)c3ccco3)CC2)cc1	u	u	n
O=C(O)c1cccc(-n2cccc2/C=C2/NC(=O)N(Cc3ccccc3F)C2=O)c1	14.1µM	x	x
COC(=O)c1c(NC(=O)c2ccoc2C)sc2c1CCC2	u	-109.2	u
CCOc1ccccc1NC(=O)CN(c1ccc(OC)cc1)S(=O)(=O)c1c(C)noc1C	n	-97	n
O=C(c1c[nH]c(C(=O)C(Cl)(Cl)Cl)c1)c1ccccc1Br	1.8µM	x	x
CC1Cc2ccccc2N1C(=O)CSc1nnnn1C (stereo not drawn)	n	n	n
Cc1ccc(S(=O)(=O)N2CCCCC2)cc1NC(=O)COC(=O)C1=COCCO1	n	x	x
S=c1[nH]nc(-c2ccccc2Cl)n1CC1CCCO1 (stereo not drawn)	14µM	u	n
SMILES	ALDH1A1 block	PNC assembly inh	HPGD block
O=C(O)c1ccccc1NCc1ccncc1	u	n	u
CC(C)=NOc1nc(N2CCOCC2)nc(N2CCOCC2)n1	n	x	x
O=C(c1cccs1)C1CCCN(Cc2nc(Cc3ccccc3F)no2)C1 (stereo not drawn)	n	x	x
CCN(CC)CC(=O)c1ccc(-c2ccccc2)cc1	u	u	n
CCOC(=O)CSc1nnc(-c2cccnc2)o1	n	n	n
CC1(C)Cc2c(c(N3CCCCC3)[nH]c(=S)c2C#N)CS1	n	n	n
O=C(c1ccccc1)N1CCN(c2ccc(Cl)cc2)CC1	14µM	n	n
Cc1nc2ccccc2c(=O)n1NC(=O)c1ccco1	n	n	n
COc1ccc(OC2C(=O)N(Cc3ccc(F)cc3)C2c2ccc(OC)c(OC)c2)cc1 (stereo not drawn)	u	n	n
c1ccc([P+](CC[P+](c2ccccc2)(c2ccccc2)c2ccccc2)(c2ccccc2)c2ccccc2)cc1	n[13.5 µM]	x	n
COc1ccc(S(=O)(=O)N2CCCCCC2)cc1N	n	x	x
COc1ccccc1NC(=O)CN1CCN(CC(=O)Nc2ccc(F)cc2)CC1	25µM	n	n
COC(=O)c1ccccc1NC(=O)Nc1ccc(C(=O)N2CCCC2)cc1	n	u	n
Cc1ccc(C(=O)N/C(=C\c2ccc(F)cc2)C(=O)NCc2ccncc2)cc1	n	-119	n
COc1ccc(Nc2cc(C)nc3ncnn23)c(OC)c1	n	u	15.8µM
Cn1c(SCc2nnc(-c3ccccc3)o2)nc2ccccc21	13µM	x	x
